Activity calls are given as the source filed them. How the calls were made is not given here.
Test system: Botulinum neurotoxin type F light chain protease (Clostridium botulinum)
Experiment: Clostridium botulinum type F light chain protease inhibitors, microsphere substrate cleavage, validation (AID 588459)
Details: multiplex microsphere protease substrate cleavage assay, flow cytometry; at 10 µM; hits give high values

Compound | inhibition
CN1CCN(C2=Nc3ccccc3Oc3ccc(Cl)cc32)CC1 | -0.8% (inactive)
C/C=C/c1ccc(OCCCCN2CC(C)CC(C)C2)c(OC)c1 (stereo not given) | 3.1% (inactive)
Fc1ccc(NC(=S)Nc2ccccc2Cl)cc1 | 1.8% (inactive)
C[C@]12CCC(=O)C=C1[C@H](O)C[C@@H]1[C@@H]2[C@@H](O)C[C@@]2(C)[C@H]1CC[C@]2(O)C(=O)CO | -0.1% (inactive)
Cc1ccc2c(c1)c1c(n2C)C(=O)CCC1 | -1.5% (inactive)
N#Cc1cc2c([nH]c1=O)CCCC2 | -0.1% (inactive)
O=C(NCc1ccccc1Cl)NC(=O)c1ccccc1 | -1.4% (inactive)
COC(=O)C1=C(C)NC(C)=C([N+](=O)[O-])C1c1ccccc1C(F)(F)F (stereo not given) | -0.4% (inactive)
OCCN1CCN(CCCN2c3ccccc3Sc3ccc(C(F)(F)F)cc32)CC1 | -3.2% (inactive)
CCSC(SCC)[C@H](O)[C@@H](O)[C@H](O)[C@H](O)CO | 3.3% (inactive)
Cn1cc(C2N3CC4(C)CN2CC(C)(C3)C4=O)c2ccccc21 (stereo not given) | 1% (inactive)
CC(=O)OCC(=O)[C@@]1(OC(C)=O)[C@@H](C)C[C@H]2[C@@H]3C[C@H](F)C4=CC(=O)C=C[C@]4(C)[C@@]3(F)[C@@H](O)C[C@@]21C | 1.6% (inactive)
O=C1NC2(Nc3ccccc31)C(=O)Nc1ccc(Br)cc12 (stereo not given) | -0.5% (inactive)
O[C@@H](CNC[C@H](O)c1ccccc1)c1ccccc1 | 3.9% (inactive)
Cc1cccc(C)c1NS(=O)(=O)c1ccc(NC(=O)c2ccc(Cl)c([N+](=O)[O-])c2)cc1 | 2.3% (inactive)
